# Measured values from PubChem BioAssay.
# Values joined by “and” are separate entries in the source; they are usually repeats but may differ in a detail not shown here. Equal entries are not always repeated. Records with an inconclusive call do not appear. Active and inactive are the calls of the source.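 The calls were made as follows, unless noted: active = normalized viability below 100% at a tested concentration; inactive = the rest.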
# Assays:
# [1] = viability loss in pontine glioma line – cell-based, SU-DIPG-XXV, MIPE5.0, CellTiter-Glo, qHTS, dose response (AID 1347065; cut-off not given, nearly all actives have AC50 up to about 26 µM;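 also: cells exposed to compound for 48 hours before ATP readout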); conditions: CellTiter-Glo ATP luminescence
# [2] = JHH-DIPG-1 glioma cell viability, MIPE5.0 library, CellTiter-Glo luminescence, qHTS (AID 1347067; cut-off not given, nearly all actives have AC50 up to about 26 µM;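 also: cells exposed to compound for 48 hours before readout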); conditions: JHH-DIPG-1 glioma viability, CellTiter-Glo ATP luminescence
# [3] = viability loss with induced miR-34 in A549 – imaging, A549 dox-inducible miR-34, nuclei and caspase counts, primary screen (AID 1347080;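 active = compounds whose cell count with miR-34 switched on is under 0.7 times the count with it off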); conditions: A549 miR-34 inducible, Hoechst nuclei count, 48 h
# [4] = MELAS cybrid and Rieske KO viability enhancers – cell-based, MELAS cybrids, Rieske KO mouse fibroblasts, CellTiter-Glo, primary screen (AID 1508586;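 active = mean z-score across replicates of 1.96 or higher in either the MELAS or the Rieske mutant cell line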;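 also: z relative to plate mean and SD of compound and empty wells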); conditions: low glucose
# [5] = growth inhibition of DIPG cells – cell-based, MIPE4.0 library, CellTiter-Glo luminescence, qHTS (AID 1347066; cut-off not given, nearly all actives have AC50 up to about 30 µM;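 also: cells exposed to compound for 48 hours before readout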); conditions: SU-DIPG-VI viability, CellTiter-Glo ATP luminescence
# [6] = growth inhibition of DIPG cells – cell-based, MIPE5.0 library, qHTS (AID 1347068; cut-off not given, nearly all actives have IC50 up to about 30 µM); conditions: SU-DIPG-XXV viability
# [7] = blockers of cellular phospholipid synthesis – cell-based, LOPAC library, screen 4, primary screen (AID 1347384; call rule not given here); conditions: animal cells, phospholipid biosynthesis inhibition screen; at 10 µM
# [8] = chitosan synthesis blockers in C. neoformans – flow cytometry, Cibacron Brilliant Red staining (AID 1347148; call rule not given here;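 also: compound exposure lasted three days at 37 degrees C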); conditions: Cryptococcus neoformans chitosan, stronger effect = lower value; at 10 µM unless noted
# [9] = drug combination growth inhibition, ovarian cancer – cell-based, oncology-focused library, rucaparib conditional, profiling panel (AID 1508598); conditions: patient-derived ovarian cancer cells, CellTiter-Glo viability, 144 h, stronger effect = lower value
# [10] = stronger effect = lower value, cell number ratio, induced over uninduced
# [11] = measured here: relative caspase fold change +Dox/-Dox
# [12] = measured here: total cells with miR-34 induction, stronger effect = lower value
# [13] = measured here: total cells without miR-34 induction
# [14] = MELAS cybrid survival, CellTiter-Glo 48 h, stronger effect = higher value
# [15] = Rieske KO mouse fibroblast survival, CellTiter-Glo 72 h
compound,measurement,setting,value
CCCOc1ccc2nc(NC(=O)OC)[nH]c2c1,AC50,[1],0.235 µM (active)
same,AC50,[2],0.295 µM (active)
same,fold change,[3]; [10],1.06 (inactive) and 1 (inactive)
same,fold change,[3]; [11],1.87 and 1.28
same,cell count,[3]; [12],2370 and 1800
same,cell count,[3]; [13],2250 and 1790
same,z-score,[4]; [14],-1.88 (inactive) and -2.12 (inactive)
same,z-score,[4]; [15],-0.332 and 1.54
Cc1cc(C2CCCCC2)n(O)c(=O)c1,AC50,[1],2.35 µM (active)
same,AC50,[2],2.63 µM (active)
same,z-score,[4]; [14],0.334 (inactive) and 0.408 (inactive) and 0.404 (inactive)
same,z-score,[4]; [15],-0.762 and -0.715 and 0.148
CC(C)(C)NC(=O)[C@H]1CC[C@H]2[C@@H]3CC[C@H]4NC(=O)C=C[C@]4(C)[C@H]3CC[C@]12C,outcome,[5],inactive
same,outcome,[2],inactive
same,outcome,[6],inactive
same,fold change,[3]; [10],0.927 (inactive) and 0.774 (inactive)
same,fold change,[3]; [11],1.11 and 2.31
same,cell count,[3]; [12],8640 and 8130
same,cell count,[3]; [13],9320 and 10500
same,z-score,[4]; [14],0.136 (inactive) and 0.187 (inactive)
same,z-score,[4]; [15],0.621 and 0.926
O=C(NC(Cc1cc(=O)[nH]c2ccccc12)C(=O)O)c1ccc(Cl)cc1 (stereo not given),outcome,[5],inactive
same,outcome,[2],inactive
same,outcome,[6],inactive
same,fold change,[3]; [10],0.898 (inactive) and 0.888 (inactive)
same,fold change,[3]; [11],0.965 and 1.15
same,cell count,[3]; [12],8440 and 9630
same,cell count,[3]; [13],9400 and 10800
same,z-score,[4]; [14],-0.219 (inactive) and -0.0914 (inactive) and 0.278 (inactive)
same,z-score,[4]; [15],0.648 and -0.845 and -0.0622
CO[C@@]12[C@H](COC(N)=O)C3=C(C(=O)C(C)=C(N)C3=O)N1C[C@@H]1N[C@@H]12,AC50,[1],9.34 µM (active)
same,AC50,[2],3.32 µM (active)
same,fold change,[3]; [10],1.21 (inactive) and 1.12 (inactive)
same,fold change,[3]; [11],0.667 and 0.791
same,cell count,[3]; [12],1280 and 1220
same,cell count,[3]; [13],1060 and 1090
same,z-score,[4]; [14],-0.241 (inactive)
same,z-score,[4]; [15],-1.21
C1CCC(C(CC2CCCCN2)C2CCCCC2)CC1 (stereo not given),AC50,[1],10.5 µM (active)
same,AC50,[2],8.33 µM (active)
same,fold change,[3]; [10],0.746 (inactive) and 0.859 (inactive)
same,fold change,[3]; [11],0.891 and 3.18
same,cell count,[3]; [12],5600 and 9890
same,cell count,[3]; [13],7500 and 11500
same,z-score,[4]; [14],-1.07 (inactive)
same,z-score,[4]; [15],0.712
CCCCOc1ccc(CC(=O)NO)cc1,outcome,[1],inactive
same,outcome,[6],inactive
same,fold change,[3]; [10],0.904 (inactive) and 0.891 (inactive)
same,fold change,[3]; [11],1.17 and 0.62
same,cell count,[3]; [12],7500 and 10000
same,cell count,[3]; [13],8290 and 11200
same,z-score,[4]; [14],-0.309 (inactive) and 0.359 (inactive)
same,z-score,[4]; [15],0.677 and -0.599
Cc1ccc(S(=O)(=O)NC(=O)NN2CC3CCCC3C2)cc1 (stereo not given),outcome,[1],inactive
same,outcome,[2],inactive
same,outcome,[6],inactive
same,fold change,[3]; [10],0.889 (inactive) and 0.88 (inactive)
same,fold change,[3]; [11],1.81 and 0.848 and 0.946
same,cell count,[3]; [12],8400 and 8080 and 10300
same,cell count,[3]; [13],9450 and 9180 and 11600
same,z-score,[4]; [14],-0.361 (inactive) and -0.892 (inactive) and 0.121 (inactive)
same,z-score,[4]; [15],0.53 and -0.111 and 0.139
O=C1CCc2cc(OCCCCc3nnnn3C3CCCCC3)ccc2N1,outcome,[1],inactive
same,outcome,[2],inactive
same,outcome,[7],inactive
same,z-score,[4]; [14],-0.457 (inactive) and 0.645 (inactive)
same,z-score,[4]; [15],0.52 and 0.278
O=c1c(O)c(-c2ccc(O)c(O)c2)oc2cc(O)cc(O)c12,outcome,[1],inactive
same,outcome,[2],inactive
same,outcome,[6],inactive
same,fold fluorescence,[8],2.95 [at 165.4 µM] (active)
same,outcome,[7],inactive
same,z-score,[4]; [14],-0.4 (inactive) and -0.42 (inactive)
same,z-score,[4]; [15],-1.01 and 0.378
same,viability,"[9]; at 0.000305 µM, OCI-C5x cells, with rucaparib 10 µM, 100% = cells with rucaparib alone",118% (inactive)
same,viability,"[9]; at 0.000305 µM, OCI-C5x cells, without rucaparib",113% (inactive)
same,viability,"[9]; at 0.000305 µM, OCI-P5x cells, with rucaparib 20 µM, 100% = cells with rucaparib alone",92% (active)
same,viability,"[9]; at 0.000305 µM, OCI-P5x cells, without rucaparib",92.3% (active)
same,viability,"[9]; at 0.00122 µM, OCI-C5x cells, with rucaparib 10 µM, 100% = cells with rucaparib alone",122% (inactive)
same,viability,"[9]; at 0.00122 µM, OCI-C5x cells, without rucaparib",119% (inactive)
same,viability,"[9]; at 0.00122 µM, OCI-P5x cells, with rucaparib 20 µM, 100% = cells with rucaparib alone",97.3% (active)
same,viability,"[9]; at 0.00122 µM, OCI-P5x cells, without rucaparib",102% (inactive)
same,viability,"[9]; at 0.00488 µM, OCI-C5x cells, with rucaparib 10 µM, 100% = cells with rucaparib alone",117% (inactive)
same,viability,"[9]; at 0.00488 µM, OCI-C5x cells, without rucaparib",129% (inactive)
same,viability,"[9]; at 0.00488 µM, OCI-P5x cells, with rucaparib 20 µM, 100% = cells with rucaparib alone",104% (inactive)
same,viability,"[9]; at 0.00488 µM, OCI-P5x cells, without rucaparib",105% (inactive)
same,viability,"[9]; at 0.0195 µM, OCI-C5x cells, with rucaparib 10 µM, 100% = cells with rucaparib alone",127% (inactive)
same,viability,"[9]; at 0.0195 µM, OCI-C5x cells, without rucaparib",125% (inactive)
same,viability,"[9]; at 0.0195 µM, OCI-P5x cells, with rucaparib 20 µM, 100% = cells with rucaparib alone",105% (inactive)
same,viability,"[9]; at 0.0195 µM, OCI-P5x cells, without rucaparib",105% (inactive)
same,viability,"[9]; at 0.0781 µM, OCI-C5x cells, with rucaparib 10 µM, 100% = cells with rucaparib alone",114% (inactive)
same,viability,"[9]; at 0.0781 µM, OCI-C5x cells, without rucaparib",125% (inactive)
same,viability,"[9]; at 0.0781 µM, OCI-P5x cells, with rucaparib 20 µM, 100% = cells with rucaparib alone",105% (inactive)
same,viability,"[9]; at 0.0781 µM, OCI-P5x cells, without rucaparib",109% (inactive)
same,viability,"[9]; at 0.313 µM, OCI-C5x cells, with rucaparib 10 µM, 100% = cells with rucaparib alone",111% (inactive)
same,viability,"[9]; at 0.313 µM, OCI-C5x cells, without rucaparib",127% (inactive)
same,viability,"[9]; at 0.313 µM, OCI-P5x cells, with rucaparib 20 µM, 100% = cells with rucaparib alone",101% (inactive)
same,viability,"[9]; at 0.313 µM, OCI-P5x cells, without rucaparib",112% (inactive)
same,viability,"[9]; at 1.25 µM, OCI-C5x cells, with rucaparib 10 µM, 100% = cells with rucaparib alone",111% (inactive)
same,viability,"[9]; at 1.25 µM, OCI-C5x cells, without rucaparib",125% (inactive)
same,viability,"[9]; at 1.25 µM, OCI-P5x cells, with rucaparib 20 µM, 100% = cells with rucaparib alone",103% (inactive)
same,viability,"[9]; at 1.25 µM, OCI-P5x cells, without rucaparib",107% (inactive)
same,viability,"[9]; at 5 µM, OCI-C5x cells, with rucaparib 10 µM, 100% = cells with rucaparib alone",109% (inactive)
same,viability,"[9]; at 5 µM, OCI-C5x cells, without rucaparib",120% (inactive)
same,viability,"[9]; at 5 µM, OCI-P5x cells, with rucaparib 20 µM, 100% = cells with rucaparib alone",90.4% (active)
same,viability,"[9]; at 5 µM, OCI-P5x cells, without rucaparib",107% (inactive)
Cc1[nH]c(=O)c(C#N)cc1-c1ccncc1,outcome,[1],inactive
same,outcome,[2],inactive
same,outcome,[6],inactive
same,fold fluorescence,[8],6.33 [at 236.7 µM] (inactive)
same,outcome,[7],inactive
same,z-score,[4]; [14],-0.327 (inactive) and 0.548 (inactive) and 0.108 (inactive)
same,z-score,[4]; [15],0.87 and -0.397 and -0.212
O=C1CCc2ccc(OCCCCN3CCN(c4cccc(Cl)c4Cl)CC3)cc2N1,AC50,[1],13.2 µM (active)
same,z-score,[4]; [14],-0.393 (inactive) and -1.22 (inactive) and -0.905 (inactive)
same,z-score,[4]; [15],0.269 and 1.31 and -0.2
Cc1nnc(NS(=O)(=O)c2ccc(N)cc2)s1,outcome,[1],inactive
same,outcome,[2],inactive
same,fold change,[3]; [10],0.854 (inactive) and 0.859 (inactive) and 0.853 (inactive)
same,fold change,[3]; [11],1.13 and 0.759 and 2.93
same,cell count,[3]; [12],8770 and 7900 and 10600
same,cell count,[3]; [13],10300 and 9200 and 12500
same,z-score,[4]; [14],-0.255 (inactive) and -1.45 (inactive)
same,z-score,[4]; [15],0.469 and 0.621
